Test results reported in PubChem BioAssay (EPA / NIEHS).
“And” between values parts separate entries of the source, which are not always exact repeats. Equal entries are not always repeated. Records with an inconclusive call do not appear. Some compounds were tested as several samples or in several runs, with calls that do not always agree. The source made the active and inactive calls. Rule for the calls, unless noted: active = hit-call score of the fitted dose curve at least 0.9, where 1 is the maximum; inactive = score below 0.9.

Experiments:
[1] = read-out: Monokine induced gamma interferon (MIG), CXCL9 (gene 4283); experiment: BSK_SAg_MIG: BioMAP Diversity Plus: SAg Assay for Monokine induced gamma interferon (MIG) Biomarker Activity (AID 2283092); conditions: primary human HUVEC with PBMC; actives raise or lower the signal
Outline: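 ELISA readout of MIG/CXCL9; primary human umbilical vein endothelial cells co-cultured with peripheral blood mononuclear cells; 24 h post-dose; gain/loss fit vs DMSO baseline.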

[2] = read-out: Interleukin-8 (IL8), CXCL8 (gene 3576); experiment: BSK_SAg_IL8: BioMAP Diversity Plus: SAg Assay for Interleukin-8 (IL8) Biomarker Activity (AID 2283094); conditions: primary human HUVEC with PBMC; actives raise or lower the signal
Outline: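 Primary human endothelial cells with PBMC, exposed 24 h; IL-8 determined by ELISA, analysed bidirectionally relative to DMSO.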

[3] = BSK_SAg_Proliferation: Cell Proliferation Assessment in the BioMAP Diversity Plus: SAg Assay (AID 2283095); conditions: primary human HUVEC with PBMC;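 note: relative cell number as total protein by SRB absorbance in sub-confluent culture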
Outline: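 A human primary co-culture of umbilical vein endothelium and blood mononuclear cells receives compound; relative cell number is quantified at 96 h by SRB staining and 560 nm absorbance, with DMSO-referenced bidirectional curve fitting.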

[4] = BSK_SAg_SRB: Viability Assessment in the BioMAP Diversity Plus: SAg Assay (AID 2283096); conditions: primary human HUVEC with PBMC;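 note: cells read one day after compound addition; hits may be either gain or loss of signal compared with DMSO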
Outline: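 SRB absorbance at 560 nm served as the viability read-out. Cells (HUVEC plus peripheral blood mononuclear cells) were TCA-fixed and stained 24 h post-dosing; activity fitted in both directions against DMSO controls.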

[5] = biological target: human CYP19A1, CYP19A1 (gene 1588) (UniProt P11511); experiment: NVS_ADME_hCYP19A1: NovaScreen (NVS) CYP450-related Enzyme Activity (ADME) Assay for human CYP19A1 (AID 2283098; active = hit-call score of the fitted dose curve at least 0.9, where 1 is the maximum;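 for AC50: potency for inhibitors seen as loss of fluorescent enzyme signal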)
Sequence of human CYP19A1, CYP19A1 (gene 1588) (P11511 whole entry, looked up): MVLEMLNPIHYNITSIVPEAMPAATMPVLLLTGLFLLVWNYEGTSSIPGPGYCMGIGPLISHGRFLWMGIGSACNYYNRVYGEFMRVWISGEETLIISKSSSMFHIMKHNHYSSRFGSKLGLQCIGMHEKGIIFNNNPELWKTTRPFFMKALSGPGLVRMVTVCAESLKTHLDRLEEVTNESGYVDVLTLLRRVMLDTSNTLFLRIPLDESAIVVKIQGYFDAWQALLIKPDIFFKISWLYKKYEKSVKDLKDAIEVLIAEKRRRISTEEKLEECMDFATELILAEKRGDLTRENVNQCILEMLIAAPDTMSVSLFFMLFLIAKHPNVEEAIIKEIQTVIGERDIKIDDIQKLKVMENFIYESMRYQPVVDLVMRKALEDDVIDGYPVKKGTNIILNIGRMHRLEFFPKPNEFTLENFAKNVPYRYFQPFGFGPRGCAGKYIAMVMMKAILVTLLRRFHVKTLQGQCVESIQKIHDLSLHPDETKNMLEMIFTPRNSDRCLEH
Outline: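 Primary testing was in duplicate at a single 10 uM concentration, with actives followed up in concentration-response series. Fluorescence read-out of recombinant enzyme activity at 0.5 h, cell-free. Acetonitrile was the negative-control baseline.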

[6] = biological target: Cytochrome P450 2C18 (Homo sapiens) (UniProt P33260); experiment: NVS_ADME_hCYP2C18: NovaScreen (NVS) CYP450-related Enzyme Activity (ADME) Assay for human CYP2C18 (AID 2283103)
Sequence of Cytochrome P450 2C18 (Homo sapiens) (P33260 whole entry, looked up): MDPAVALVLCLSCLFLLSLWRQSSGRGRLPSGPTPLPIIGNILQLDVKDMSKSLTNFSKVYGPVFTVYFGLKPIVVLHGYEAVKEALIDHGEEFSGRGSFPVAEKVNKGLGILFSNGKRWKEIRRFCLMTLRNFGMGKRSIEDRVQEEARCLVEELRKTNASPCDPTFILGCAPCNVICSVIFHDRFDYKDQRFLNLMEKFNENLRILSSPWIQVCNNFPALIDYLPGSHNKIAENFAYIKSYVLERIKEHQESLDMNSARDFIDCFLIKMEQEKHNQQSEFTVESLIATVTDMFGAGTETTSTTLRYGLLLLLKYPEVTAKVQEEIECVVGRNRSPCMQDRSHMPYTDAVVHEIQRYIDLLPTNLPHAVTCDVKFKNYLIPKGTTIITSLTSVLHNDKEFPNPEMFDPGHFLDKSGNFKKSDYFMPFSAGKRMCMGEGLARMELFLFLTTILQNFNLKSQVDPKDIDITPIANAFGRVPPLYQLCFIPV
Outline: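 Enzyme activity measured by fluorescence 0.5 h after compound addition, using recombinant CYP2C18 and a specific substrate. Actives from duplicate 10 uM screening were retested in concentration series (top 20 uM); acetonitrile served as negative baseline.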

[7] = biological target: human CYP2C9, CYP2C9 (gene 1559) (UniProt P11712); experiment: NVS_ADME_hCYP2C9: NovaScreen (NVS) CYP450-related Enzyme Activity (ADME) Assay for human CYP2C9 (AID 2283108; active = hit-call score of the fitted dose curve at least 0.9, where 1 is the maximum)
Sequence of human CYP2C9, CYP2C9 (gene 1559) (P11712 whole entry, looked up): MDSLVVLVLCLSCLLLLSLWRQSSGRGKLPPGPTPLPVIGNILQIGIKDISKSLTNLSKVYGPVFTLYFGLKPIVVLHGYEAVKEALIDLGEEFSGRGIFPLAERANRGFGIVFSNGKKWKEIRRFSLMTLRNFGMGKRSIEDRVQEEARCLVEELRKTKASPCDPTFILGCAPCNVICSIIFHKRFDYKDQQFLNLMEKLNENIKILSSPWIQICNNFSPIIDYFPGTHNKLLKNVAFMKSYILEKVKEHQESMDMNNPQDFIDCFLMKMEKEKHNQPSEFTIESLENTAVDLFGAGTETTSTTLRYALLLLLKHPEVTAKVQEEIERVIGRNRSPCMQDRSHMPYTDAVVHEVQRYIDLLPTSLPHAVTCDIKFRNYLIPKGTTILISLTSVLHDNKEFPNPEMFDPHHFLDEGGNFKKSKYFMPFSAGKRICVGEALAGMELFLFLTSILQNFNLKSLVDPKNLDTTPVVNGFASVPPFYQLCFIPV
Outline: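 Fluorescence readout of CYP2C9 activity (SF9-expressed human enzyme) at 0.75 h. The primary screen used 10 uM in duplicate, with concentration-response follow-up for actives; acetonitrile was the negative control.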

[8] = biological target: Cytochrome P450 3A4 (Homo sapiens) (UniProt P08684); experiment: NVS_ADME_hCYP3A4: NovaScreen (NVS) CYP450-related Enzyme Activity (ADME) Assay for human CYP3A4 (AID 2283110; active = hit-call score of the fitted dose curve at least 0.9, where 1 is the maximum)
Sequence of Cytochrome P450 3A4 (Homo sapiens) (P08684 whole entry, looked up): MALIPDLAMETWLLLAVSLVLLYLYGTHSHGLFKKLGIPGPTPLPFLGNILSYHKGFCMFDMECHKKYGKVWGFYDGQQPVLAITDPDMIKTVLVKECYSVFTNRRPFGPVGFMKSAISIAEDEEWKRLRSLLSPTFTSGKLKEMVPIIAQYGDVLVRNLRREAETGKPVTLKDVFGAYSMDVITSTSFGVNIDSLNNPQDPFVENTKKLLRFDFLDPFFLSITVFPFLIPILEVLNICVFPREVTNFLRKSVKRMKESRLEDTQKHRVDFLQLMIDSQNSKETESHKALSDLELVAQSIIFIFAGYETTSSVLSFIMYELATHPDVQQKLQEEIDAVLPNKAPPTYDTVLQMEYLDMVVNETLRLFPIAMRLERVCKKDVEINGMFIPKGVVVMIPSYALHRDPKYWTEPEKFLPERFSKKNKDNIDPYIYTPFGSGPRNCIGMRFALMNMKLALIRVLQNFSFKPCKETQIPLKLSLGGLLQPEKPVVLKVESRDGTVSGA
Outline: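 Compounds screened in duplicate at 10 uM, with follow-up concentration-response for actives, against insect-cell-expressed recombinant enzyme. Activity read by fluorescence 0.33 h after dosing; loss of signal versus acetonitrile control indicates inhibition.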

[9] = BSK_SAg_PBMCCytotoxicity: PBMC Cytotoxicity Assessment in the BioMAP Diversity Plus: SAg Assay (AID 2283093); conditions: primary human HUVEC with PBMC;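 note: PBMC viability measured as Alamar Blue reduction fluorescence at 546/580 nm; fitted both ways against DMSO so a hit may be loss or gain of signal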;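 for AC50: PBMC superantigen activated with SEB plus TSST-1 one hour after compound addition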
Outline: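 Alamar Blue reduction (6 h, ex/em 546/580 nm) read after 90 h culture of PBMC pre-dosed 1 h then stimulated with SEB plus TSST-1, 20 ng/mL each. Gain or loss of signal fitted relative to DMSO.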

[10] = biological target: Cytochrome P450 2C19 (Homo sapiens) (UniProt P33261); experiment: NVS_ADME_hCYP2C19: NovaScreen (NVS) CYP450-related Enzyme Activity (ADME) Assay for human CYP2C19 (AID 2283113; active = hit-call score of the fitted dose curve at least 0.9, where 1 is the maximum;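 note: potency for inhibition seen as loss of fluorescent signal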)
Outline: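 Recombinant insect-cell-expressed enzyme, fluorescent substrate, 1 h after chemical addition, fluorescence intensity. Baseline = acetonitrile vehicle; activity scored as signal loss. Primary HTS single concentration 10 uM, duplicate; actives retested in concentration series.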

[11] = tested on: rat CYP2B1, gene 24300; experiment: NVS_ADME_rCYP2B1: NovaScreen (NVS) CYP450-related Enzyme Activity (ADME) Assay for rat CYP2B1 (AID 2283117; active = hit-call score of the fitted dose curve at least 0.9, where 1 is the maximum)
Outline: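 Cell-free fluorescence enzyme assay, recombinant rat CYP2B1, 0.75 h after dosing. Single-concentration duplicates at 10 uM preceded concentration series (max 20 uM) for actives; acetonitrile as negative-control baseline.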

[12] = biological target: human CYP1A2, CYP1A2 (gene 1544) (UniProt P05177); experiment: NVS_ADME_hCYP1A2: NovaScreen (NVS) CYP450-related Enzyme Activity (ADME) Assay for human CYP1A2 (AID 2283102; active = hit-call score of the fitted dose curve at least 0.9, where 1 is the maximum;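 note: potency for inhibition since loss of fluorescence marks reduced CYP1A2 activity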)
Sequence of human CYP1A2, CYP1A2 (gene 1544) (P05177 whole entry, looked up): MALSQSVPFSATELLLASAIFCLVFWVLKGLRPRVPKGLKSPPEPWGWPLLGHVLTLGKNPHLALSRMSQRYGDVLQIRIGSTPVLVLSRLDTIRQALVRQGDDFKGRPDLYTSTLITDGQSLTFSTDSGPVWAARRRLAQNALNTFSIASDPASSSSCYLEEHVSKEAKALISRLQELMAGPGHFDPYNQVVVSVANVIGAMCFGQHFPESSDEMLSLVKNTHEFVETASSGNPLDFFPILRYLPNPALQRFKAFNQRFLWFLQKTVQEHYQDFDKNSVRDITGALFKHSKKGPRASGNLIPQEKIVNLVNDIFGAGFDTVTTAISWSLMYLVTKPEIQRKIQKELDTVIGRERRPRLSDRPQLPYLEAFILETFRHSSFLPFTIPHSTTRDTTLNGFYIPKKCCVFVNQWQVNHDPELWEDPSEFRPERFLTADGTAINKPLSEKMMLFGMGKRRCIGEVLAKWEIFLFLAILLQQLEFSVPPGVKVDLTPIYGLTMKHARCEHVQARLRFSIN
Outline: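 Fluorescence-intensity enzyme activity read-out, taken 0.5 h post-dosing, using insect-cell-derived recombinant CYP1A2 and specific fluorescent substrate. Acetonitrile served as negative control/baseline. Single-concentration duplicate screen at 10 uM, then concentration-response follow-up.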

[13] = biological target: rat CYP1A2, Cyp1a2 (gene 24297) (UniProt P04799); experiment: NVS_ADME_rCYP1A2: NovaScreen (NVS) CYP450-related Enzyme Activity (ADME) Assay for rat CYP1A2 (AID 2283115; active = hit-call score of the fitted dose curve at least 0.9, where 1 is the maximum)
Sequence of rat CYP1A2, Cyp1a2 (gene 24297) (P04799 whole entry, looked up): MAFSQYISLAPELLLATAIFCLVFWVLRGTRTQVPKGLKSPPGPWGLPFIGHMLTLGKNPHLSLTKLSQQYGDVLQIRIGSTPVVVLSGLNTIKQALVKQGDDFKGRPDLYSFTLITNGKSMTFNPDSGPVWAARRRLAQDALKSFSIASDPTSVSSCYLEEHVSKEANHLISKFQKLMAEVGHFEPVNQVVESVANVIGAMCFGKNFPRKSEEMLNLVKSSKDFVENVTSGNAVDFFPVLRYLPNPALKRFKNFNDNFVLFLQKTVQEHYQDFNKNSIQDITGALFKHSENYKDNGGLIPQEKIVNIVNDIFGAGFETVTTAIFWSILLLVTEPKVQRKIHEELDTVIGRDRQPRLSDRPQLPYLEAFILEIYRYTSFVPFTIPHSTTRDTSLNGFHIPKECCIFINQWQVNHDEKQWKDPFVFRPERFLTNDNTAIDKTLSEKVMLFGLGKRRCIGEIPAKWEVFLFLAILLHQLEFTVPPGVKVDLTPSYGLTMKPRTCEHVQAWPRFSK
Outline: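 Primary testing ran in duplicate at 10 uM, with actives re-tested across concentration series. Fluorescence intensity from substrate turnover by recombinant protein, measured 1 hour post-dosing, with signal loss scored against acetonitrile vehicle.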

[14] = biological target: rat CYP2A2, Cyp2a2 (gene 24895) (UniProt P15149); experiment: NVS_ADME_rCYP2A2: NovaScreen (NVS) CYP450-related Enzyme Activity (ADME) Assay for rat CYP2A2 (AID 2283116; active = hit-call score of the fitted dose curve at least 0.9, where 1 is the maximum)
Sequence of rat CYP2A2, Cyp2a2 (gene 24895) (P15149 whole entry, looked up): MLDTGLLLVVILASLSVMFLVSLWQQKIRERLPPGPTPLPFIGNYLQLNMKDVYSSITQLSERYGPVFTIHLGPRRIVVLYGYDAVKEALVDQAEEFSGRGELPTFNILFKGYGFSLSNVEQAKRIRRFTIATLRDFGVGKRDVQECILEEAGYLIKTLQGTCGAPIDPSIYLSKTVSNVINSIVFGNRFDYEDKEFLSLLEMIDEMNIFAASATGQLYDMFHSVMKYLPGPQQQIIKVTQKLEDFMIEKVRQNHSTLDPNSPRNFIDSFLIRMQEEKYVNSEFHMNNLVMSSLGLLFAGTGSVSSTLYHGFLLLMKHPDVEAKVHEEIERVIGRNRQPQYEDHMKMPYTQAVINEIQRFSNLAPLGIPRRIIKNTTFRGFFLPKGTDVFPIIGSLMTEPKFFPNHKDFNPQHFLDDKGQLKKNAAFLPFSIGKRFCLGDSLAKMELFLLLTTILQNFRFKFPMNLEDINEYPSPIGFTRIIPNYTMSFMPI
Outline: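 Compounds first tested in duplicate at 10 uM, then in singleton concentration series up to 20 uM when over threshold. Activity of the recombinant enzyme read by fluorescence at 0.2 h, normalised to acetonitrile vehicle.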

[15] = biological target: human CYP2A6, CYP2A6 (gene 1548) (UniProt P11509); experiment: NVS_ADME_hCYP2A6: NovaScreen (NVS) CYP450-related Enzyme Activity (ADME) Assay for human CYP2A6 (AID 2283099; active = hit-call score of the fitted dose curve at least 0.9, where 1 is the maximum)
Sequence of human CYP2A6, CYP2A6 (gene 1548) (P11509 whole entry, looked up): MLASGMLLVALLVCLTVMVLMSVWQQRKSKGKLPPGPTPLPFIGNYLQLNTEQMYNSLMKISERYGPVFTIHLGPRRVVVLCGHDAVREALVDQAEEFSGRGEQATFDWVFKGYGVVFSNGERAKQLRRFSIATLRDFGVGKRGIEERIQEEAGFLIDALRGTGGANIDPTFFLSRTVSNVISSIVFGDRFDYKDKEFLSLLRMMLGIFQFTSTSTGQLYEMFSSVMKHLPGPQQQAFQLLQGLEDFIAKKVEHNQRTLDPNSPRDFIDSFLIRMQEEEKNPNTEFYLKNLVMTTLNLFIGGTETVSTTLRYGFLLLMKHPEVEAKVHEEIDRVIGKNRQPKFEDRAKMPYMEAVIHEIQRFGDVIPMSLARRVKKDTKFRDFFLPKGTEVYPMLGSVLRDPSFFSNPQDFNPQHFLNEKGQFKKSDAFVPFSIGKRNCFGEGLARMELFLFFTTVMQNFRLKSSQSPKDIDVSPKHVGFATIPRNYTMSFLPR
Outline: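 Insect-cell-expressed human CYP2A6 enzyme activity measured by fluorescence intensity 0.5 hour post-dosing. Compounds screened at 10 uM in duplicate, then hits tested singly in concentration series (max 20 uM); acetonitrile baseline.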

[16] = biological target: human CYP2B6, CYP2B6 (gene 1555) (UniProt P20813); experiment: NVS_ADME_hCYP2B6: NovaScreen (NVS) CYP450-related Enzyme Activity (ADME) Assay for human CYP2B6 (AID 2283101; active = hit-call score of the fitted dose curve at least 0.9, where 1 is the maximum)
Sequence of human CYP2B6, CYP2B6 (gene 1555) (P20813 whole entry, looked up): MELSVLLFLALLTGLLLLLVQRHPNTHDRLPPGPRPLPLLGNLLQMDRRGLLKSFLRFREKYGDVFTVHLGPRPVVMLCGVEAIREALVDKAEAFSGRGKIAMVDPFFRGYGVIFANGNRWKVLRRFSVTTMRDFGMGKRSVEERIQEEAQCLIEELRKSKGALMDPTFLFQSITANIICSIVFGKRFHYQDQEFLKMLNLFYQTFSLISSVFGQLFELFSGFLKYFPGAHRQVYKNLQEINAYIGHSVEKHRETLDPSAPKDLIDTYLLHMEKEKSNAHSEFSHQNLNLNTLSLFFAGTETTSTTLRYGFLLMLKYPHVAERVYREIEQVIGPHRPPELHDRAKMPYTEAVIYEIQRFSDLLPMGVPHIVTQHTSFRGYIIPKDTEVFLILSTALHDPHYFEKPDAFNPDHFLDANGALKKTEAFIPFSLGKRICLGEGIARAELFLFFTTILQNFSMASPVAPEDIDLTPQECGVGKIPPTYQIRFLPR
Outline: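 Fluorescence-based enzyme activity of recombinant human CYP2B6, measured 1 h post-dose against acetonitrile vehicle baseline. Screened at a single concentration of 10 uM in duplicate before concentration-response follow-up.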

[17] = biological target: human CYP2J2, CYP2J2 (gene 1573) (UniProt P51589); experiment: NVS_ADME_hCYP2J2: NovaScreen (NVS) CYP450-related Enzyme Activity (ADME) Assay for human CYP2J2 (AID 2283106; active = hit-call score of the fitted dose curve at least 0.9, where 1 is the maximum)
Outline: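 Chemicals were first tested at 10 uM in duplicate, and hits meeting criteria such as 30% inhibition were run in singleton concentration series with a 20 uM top concentration. Enzyme activity of recombinant CYP2J2 was measured by fluorescence after 1 h, relative to acetonitrile.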

[18] = biological target: human CYP2D6, CYP2D6 (gene 1565) (UniProt P10635); experiment: NVS_ADME_hCYP2D6: NovaScreen (NVS) CYP450-related Enzyme Activity (ADME) Assay for human CYP2D6 (AID 2283107; active = hit-call score of the fitted dose curve at least 0.9, where 1 is the maximum)
Sequence of human CYP2D6, CYP2D6 (gene 1565) (P10635 whole entry, looked up): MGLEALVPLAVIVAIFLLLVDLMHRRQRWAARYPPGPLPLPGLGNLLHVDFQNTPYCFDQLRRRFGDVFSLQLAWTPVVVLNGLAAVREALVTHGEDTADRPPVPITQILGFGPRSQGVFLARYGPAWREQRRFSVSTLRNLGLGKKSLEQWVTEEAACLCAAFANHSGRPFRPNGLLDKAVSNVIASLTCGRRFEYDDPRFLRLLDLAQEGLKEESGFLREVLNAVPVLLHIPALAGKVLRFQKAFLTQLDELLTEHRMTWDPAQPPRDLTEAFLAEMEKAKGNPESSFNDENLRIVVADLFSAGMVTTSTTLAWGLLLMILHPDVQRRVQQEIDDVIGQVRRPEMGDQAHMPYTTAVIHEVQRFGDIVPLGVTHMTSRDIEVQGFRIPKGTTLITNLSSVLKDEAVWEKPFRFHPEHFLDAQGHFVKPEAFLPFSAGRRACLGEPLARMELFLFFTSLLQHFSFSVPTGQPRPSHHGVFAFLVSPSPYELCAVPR
Outline: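 Fluorescence intensity read 1 h post-dosing; insect-cell-expressed recombinant protein with fluorogenic substrate, no cells. Activity is scored as signal loss relative to acetonitrile baseline, first at a single 10 uM concentration in duplicate, then as concentration series for confirmed actives.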

In the case of CO/C=C(/C(=O)OC)c1ccccc1Oc1cc(Oc2ccccc2C#N)ncn1, the AC50 [1] is reported as 34.9 µM (active) and 34.2 µM (active) and 30 µM (active), the outcome [1] is reported as “inactive” and the AC50 [2] is reported as 12.5 µM (active) [middle of 4 runs]. For the same molecule, the AC50 [3] was 13.9 µM (active) [middle of 4 runs], the AC50 [4] was 21.1 µM (active) and 15.4 µM (active) and the outcome [4] was “inactive”. The outcome [5] was “inactive”, the AC50 [6] was 5.5 µM (active) and the outcome [7] was “inactive”. For the same molecule, the outcome [8] was “inactive”.

In the case of O=C(O)COc1nc(Cl)c(Cl)cc1Cl, the outcome [1] is reported as “inactive”, the outcome [2] is reported as “inactive” and the outcome [3] is reported as “inactive”. The outcome [4] was “inactive”.

In the case of CCON=C(CC)C1=C(O)CC(c2c(C)cc(C)cc2C)CC1=O (configuration not stated), the outcome [1] is reported as “inactive”, the outcome [9] is reported as “inactive” and the outcome [2] is reported as “inactive”. For the same molecule, the outcome [3] was “inactive”, the outcome [4] was “inactive” and the AC50 [10] was 3.37 µM (active). The outcome [11] was “inactive”.

With CC1=C(C(=O)Nc2ccccc2)SCCO1 the outcome [1] was “inactive”, the outcome [9] was “inactive” and the outcome [2] was “inactive”. The outcome [3] was “inactive”, the outcome [4] was “inactive” and the AC50 [12] was 6.47 µM (active). For the same molecule, the outcome [13] was “inactive”.

For Oc1ccccc1-c1ccccc1, the outcome [1] was “inactive”, the outcome [9] was “inactive” and the outcome [2] was “inactive”. For the same molecule, the outcome [3] was “inactive”, the outcome [4] was “inactive” and the AC50 [5] was 4.05 µM (active). For the same molecule, the outcome [14] was “inactive”.

With N#Cc1nn(-c2c(Cl)cc(C(F)(F)F)cc2Cl)c(N)c1S(=O)C(F)(F)F (configuration not stated) the AC50 [1] was 35 µM (active), the AC50 [9] was 5.04 µM (active) and the AC50 [2] was 27.8 µM (active). The AC50 [3] was 15.6 µM (active), the AC50 [4] was 34 µM (active) and the AC50 [7] was 1.14 µM (active). For the same molecule, the AC50 [10] was 0.751 µM (active).

In the case of COC(=O)C=C(C)OP(=O)(OC)OC, the outcome [1] is reported as “inactive”, the outcome [2] is reported as “inactive” and the outcome [3] is reported as “inactive”. For the same molecule, the outcome [4] was “inactive”.

In the case of COC(=O)c1ccccc1C(=O)OC, the outcome [1] is reported as “inactive”, the outcome [2] is reported as “inactive” and the outcome [3] is reported as “inactive”. For the same molecule, the outcome [4] was “inactive”.

For CON(C)C(=O)Nc1ccc(Cl)c(Cl)c1, the outcome [1] was “inactive”, the outcome [9] was “inactive” and the outcome [2] was “inactive”. The outcome [3] was “inactive”, the outcome [4] was “inactive” and the outcome [5] was “inactive”. The outcome [13] was “inactive”.

In the case of COc1cnc(OC)n2nc(NS(=O)(=O)c3c(OCC(F)F)cccc3C(F)(F)F)nc12, the outcome [1] is reported as “inactive”, the outcome [9] is reported as “inactive” and the outcome [2] is reported as “inactive”. For the same molecule, the outcome [3] was “inactive” and the outcome [4] was “inactive”.

With COP(N)(=O)SC (configuration not stated) the outcome [1] was “inactive”, the outcome [9] was “inactive” and the outcome [2] was “inactive”. For the same molecule, the outcome [3] was “inactive”, the outcome [4] was “inactive” and the outcome [5] was “inactive”.

In the case of C=CCC1=C(C)C(OC(=O)C2C(C=C(C)C)C2(C)C)CC1=O (configuration not stated), the AC50 [1] is reported as 39.6 µM (active) [middle of 4 runs], the AC50 [2] is reported as 28.9 µM (active) [middle of 4 runs] and the AC50 [3] is reported as 30.9 µM (active) [middle of 4 runs]. The AC50 [4] was 32.1 µM (active) and 32.7 µM (active) and 36.2 µM (active), the outcome [4] was “inactive” and the outcome [15] was “inactive”. The outcome [16] was “inactive”, the AC50 [7] was 7.07 µM (active) and 14.6 µM (active) and 6.76 µM (active) and the outcome [7] was “inactive”. For the same molecule, the outcome [8] was “inactive”.

In the case of Cc1cc(Cl)ccc1OCC(=O)O, the outcome [1] is reported as “inactive”, the outcome [2] is reported as “inactive” and the outcome [3] is reported as “inactive”. The outcome [4] was “inactive”.

For COc1nc(NC(C)C)nc(NC(C)C)n1, the outcome [1] was “inactive”, the outcome [9] was “inactive” and the outcome [2] was “inactive”. For the same molecule, the outcome [3] was “inactive” and the outcome [4] was “inactive”.

For CC(C)(C)c1ccc(CSc2cnn(C(C)(C)C)c(=O)c2Cl)cc1, the outcome [1] was “inactive”, the AC50 [9] was 0.0975 µM (active) and the AC50 [2] was 0.453 µM (active). For the same molecule, the AC50 [3] was 6.61 µM (active) and the AC50 [4] was 13.6 µM (active).

In the case of CCCC1COC(Cn2cncn2)(c2ccc(Cl)cc2Cl)O1 (configuration not stated), the outcome [1] is reported as “inactive”, the outcome [9] is reported as “inactive” and the outcome [2] is reported as “inactive”. The AC50 [3] was 20.7 µM (active), the outcome [4] was “inactive” and the AC50 [5] was 2.04 µM (active). The outcome [15] was “inactive”, the AC50 [16] was 2.78 µM (active) and the AC50 [6] was 2.15 µM (active). For the same molecule, the outcome [17] was “inactive”, the AC50 [18] was 13.9 µM (active) and the AC50 [7] was 1.65 µM (active) and 4.57 µM (active). For the same molecule, the AC50 [10] was 0.721 µM (active), the AC50 [14] was 106 nM (active) and 102 nM (active) and the AC50 [11] was 799 nM (active) and 409 nM (active).
